mut p53 react = mutant p53 pathway re-activators, primary screen, cell-based, SW480, luciferase, single point, HTS. SW480 PUMA-promoter luciferase, p53 mutant reactivation. activation, % at 9.98 µM. 1.5% of 28,000 active; in the data active means activation above about 52%; inconclusive means no clear call, values can overlap the other calls
NFkB binder = binders of NF-kB p50 subunit, primary screen, biochemical, small molecule microarray, anti-His fluorescence; Nuclear factor NF-kappa-B p105 subunit (Homo sapiens), P19838; anti-His fluorescence binding; calls only; 1.3% of 17,000 active; AID 624139, 2012;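 active means spot fluorescence over background significantly raised, with a chance value under 7% in all four replicate spots of the compound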;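 further: probe protein is his-tagged human p50 processed subunit at 1 µg/ml; raw spot fluorescence signals with no normalization applied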
Target sequence (P19838 1-433 limits assumed): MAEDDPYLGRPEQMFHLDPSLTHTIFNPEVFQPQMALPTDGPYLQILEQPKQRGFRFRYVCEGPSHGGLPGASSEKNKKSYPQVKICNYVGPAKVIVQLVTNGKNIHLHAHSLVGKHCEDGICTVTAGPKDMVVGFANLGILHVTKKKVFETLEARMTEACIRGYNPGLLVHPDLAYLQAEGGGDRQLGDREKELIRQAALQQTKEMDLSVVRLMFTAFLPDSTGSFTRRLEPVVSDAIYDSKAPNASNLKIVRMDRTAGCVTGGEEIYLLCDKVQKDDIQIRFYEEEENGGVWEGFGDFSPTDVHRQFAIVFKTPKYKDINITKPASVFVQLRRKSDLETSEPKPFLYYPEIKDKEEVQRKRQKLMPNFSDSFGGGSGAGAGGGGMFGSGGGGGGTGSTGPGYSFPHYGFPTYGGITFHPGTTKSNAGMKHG
c-Myc SMM = binders of human c-Myc, primary screen, biochemical, small molecule microarray, anti-His fluorescence | Myc proto-oncogene protein (Homo sapiens), P01106 | His-c-Myc binding | calls only | 1.5% of 17,000 active;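 active means spot fluorescence over background with P-value below 7% in all four replicate spots, showing protein binding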;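 further: score is binary with 100 for all four spots passing and 0 otherwise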
STAT3 SMM = STAT3 binders, primary screen, biochemical, small molecule microarray, single point, set 2. calls only. 0.2% of 17,000 active. Signal transducer and activator of transcription 3 (Homo sapiens), P40763. His-STAT3 binding, anti-His fluorescence;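 active means compounds whose four printed spots each show fluorescence over background unusually high for their array block, chance value under 7%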
mut p53 SMM = binders of human mutant p53, primary screen, biochemical, small molecule microarray, anti-GST fluorescence; mutant tumor protein p53 (GST-tagged), Homo sapiens; small molecule microarray binding; calls only; 0.4% of 17,000 active;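 active means compounds whose four printed spots each glow above background more than chance allows, each with a p-value under 7%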
Active calls of the source: *; i = inactive; ? = inconclusive; . = not tested or not shown; + = active, no number. In the library only some 2.6% were active in any assay of this set; here they are far more common.

SMILES	mut p53 react	NFkB binder	c-Myc SMM	STAT3 SMM	mut p53 SMM
CN(C)C=NC(=O)c1ccc(-c2cccs2)s1	34.2	.	.	.	.
O=C(CSc1nc(-c2ccccc2)cc(C(F)(F)F)n1)N1CCCc2ccccc21	2.3	i	i	i	i
CC(C)NC(=O)Nc1ccc2c(c1)C(=O)N([C@H](C)CO)C[C@H](C)[C@H](CN(C)S(=O)(=O)c1ccccc1)OCCCC[C@@H](C)O2	-10.1	i	i	i	i
c1ccc(-c2noc(COc3cccc4ccccc34)n2)nc1	87.2*	.	.	.	.
C[C@@H]1CN([C@H](C)CO)C(=O)Cc2cc(NC(=O)CCN3CCOCC3)ccc2O[C@H]1CN(C)Cc1ccc(-c2ccccc2)cc1	-1.1	i	i	i	i
C[C@@H]1CN([C@@H](C)CO)S(=O)(=O)c2ccc(-c3cccnc3)cc2O[C@@H]1CN(C)C(=O)CC1CC1	-9.6	.	.	.	.
CC(C)NC(=O)N(C)C[C@H]1OCCCC[C@@H](C)Oc2ccc(NC(=O)Nc3ccc(C(F)(F)F)cc3)cc2C(=O)N([C@@H](C)CO)C[C@H]1C	-63.9	+	+	i	i
COc1ccc(NC(=O)CCn2cnc3ccccc3c2=O)cc1OC	3.8	.	.	.	.
Cc1nc(SCC(=O)c2cc3ccccc3oc2=O)c(C(N)=O)c(C)c1C	22.7	.	.	.	.
C=CCN1Cc2ccccc2[C@H]2OC(c3ccc(OCCCO)cc3)=N[C@@]2(CC=C)C1=O	.	i	i	i	+
C=CCOC(=O)[C@H]1[C@@H]2C(=O)O[C@@H](c3ccccc3)[C@@H](c3ccccc3)N2[C@@H](c2ccc(OCCOC(=O)[C@@H]3C[C@@H]4C(=O)N[C@@H](Cc5ccccc5)C(=O)N4[C@@H]3c3cccc(OCCO)c3)cc2)[C@]12C(=O)Nc1ccccc12	.	+	i	i	i
O=C(CSc1ccc(Cl)cc1)Nc1cccc(-c2nnc(-c3ccco3)o2)c1	122.5*	.	.	.	.
N#Cc1cc2c(nc1SCC(=O)Nc1ccccc1C(F)(F)F)CCC2	111.3*	.	.	.	.
Cc1cc2nc(-c3ccc(C)c(NC(=O)COc4ccc([N+](=O)[O-])cc4)c3)oc2cc1C	66.3*	.	.	.	.
C[C@@H]1CCCCO[C@H](CN(C)Cc2ccncc2)[C@H](C)CN([C@@H](C)CO)C(=O)c2cc(NC(=O)Nc3ccccc3)ccc2O1	-6.2	i	i	i	i
COc1ccc(NC(=O)Nc2ccc3c(c2)C(=O)N([C@@H](C)CO)C[C@H](C)[C@@H](CN(C)Cc2ccc(-c4ccccc4)cc2)O3)cc1	.	i	i	i	i
Cc1cc(C(F)(F)F)c(C#N)c(SCC(=O)Nc2ccc(Cl)cc2)n1	124.4*	i	i	i	i
CN1/C(=C\C=C2\C(=O)Oc3ccccc3C2=O)C(C)(C)c2ccccc21	105.5*	.	.	.	.
CCCc1ccc(-c2cc(C(=O)NCc3cccnc3)c3ccccc3n2)cc1	105.5*	.	.	.	.
Cc1nc2nc[nH]n2c(=O)c1NS(=O)(=O)c1ccc(C2CCCCC2)cc1	12.6	.	.	.	.
N#Cc1cc2c(nc1SCC(=O)Nc1cc(C(F)(F)F)ccc1Cl)CCCCC2	5.4	.	.	.	.
CCC(=O)Nc1cccc(NC(=O)COc2ccc3ccccc3c2)c1	93.9*	.	.	.	.
Cc1cc(OCC(=O)Nc2ncn[nH]2)c(C)cc1Br	56.7*	.	.	.	.
O=C(CSc1ncnc2sc3c(c12)CCCC3)N1CCc2ccccc21	-3.8	.	.	.	.
O=c1n(-c2ccc(F)cc2)nc2n1CCCN2	66.9*	.	.	.	.
SMILES	mut p53 react	NFkB binder	c-Myc SMM	STAT3 SMM	mut p53 SMM
C[C@@H]1CCCCO[C@H](CN(C)C(=O)CCC(F)(F)F)[C@H](C)CN([C@@H](C)CO)C(=O)c2cc(NC(=O)c3ccncc3)ccc2O1	4.8	+	i	i	i
O=C1O[C@H](c2ccccc2)[C@H](c2ccccc2)N2[C@H]1[C@@H](C(=O)N1CCCCCCC1)[C@]1(C(=O)Nc3ccc(C#CC4(O)CCCCCC4)cc31)[C@H]2c1ccc(O)cc1	.	i	i	i	i
[N-]=[N+]=NCc1ccccc1C[C@@]1(C(=O)N2CCOCC2)N=C(c2ccc(OCCCO)cc2)O[C@@H]1c1ccccc1	.	i	i	i	i
Cc1cc2nc3c(=O)[nH]c(=O)nc-3n(C)c2cc1C=O	-28.4	i	+	i	i
CC(C)NC(=O)Nc1ccc2c(c1)C(=O)N([C@@H](C)CO)C[C@H](C)[C@@H](CN(C)C(=O)Nc1ccccc1)OCCCC[C@@H](C)O2	25.6	+	+	i	i
C=CCOC(=O)[C@H]1[C@@H]2C(=O)O[C@@H](c3ccccc3)[C@@H](c3ccccc3)N2[C@@H](c2ccc(OCCOC(=O)[C@@H]3C[C@@H]4C(=O)N[C@@H](CC(C)C)C(=O)N4[C@@H]3c3cccc(OCCO)c3)cc2)[C@]12C(=O)Nc1ccc(I)cc12	.	+	i	i	+
CCOc1cccc2cc(C(=O)NCc3cccnc3)c(=O)oc12	-8.5	i	i	i	i
C[C@@H]1CN([C@H](C)CO)C(=O)c2cc(NC(=O)c3ccncc3)ccc2O[C@@H](C)CCCCO[C@H]1CN(C)C(=O)Nc1cccc2ccccc12	-51.8	+	+	i	i
Cc1cccc(-c2nc3cc(NC(=O)COc4ccccc4)ccc3o2)c1	32.6	.	.	.	.
Cc1ccc(S(=O)(=O)NC(C(=O)O)C(C)C)cc1 (configuration not stated)	-0.1	.	.	.	.
O=C1c2cccc3cccc(c23)C(=O)N1CCCSc1ncn[nH]1	44.6	i	+	i	i
COc1ccc(OCC(=O)Nc2cc(OC)c(Cl)cc2OC)cc1	81.6*	i	i	i	i
COC(=O)c1ccc(-n2c(CCC(=O)O)ccc2-c2ccc(Br)cc2)cc1	-11.1	.	.	.	.
CC(=O)c1ccc(N2CCOCC2)cc1O	.	i	i	i	i
CCOc1ccccc1CNCc1ccccn1	10.1	i	i	i	i
COC(=O)c1sccc1-c1ccc(-c2ccn(C(=O)c3ccc(Cl)cc3)n2)o1	96.8*	.	.	.	.
CCCc1cc(=O)[nH]c(SCC(=O)Nc2cc(C)cc(C)c2)n1	-7.8	i	i	i	i
CC(C)(O)[C@@H]1Cc2cc3ccc(=O)oc3cc2O1	53.6*	i	i	i	i
CC(C)NC(=O)Nc1ccc2c(c1)C(=O)N([C@H](C)CO)C[C@H](C)[C@@H](CN(C)Cc1ccccc1)OCCCC[C@H](C)O2	-1.3	+	i	i	i
CC(C)c1ccc(NC(=O)CSc2n[nH]c(-c3ccc(Cl)cc3)n2)cc1	10.5	i	i	i	i
O=C(O)Cn1nnnc1-c1ccc(F)cc1	-4.4	+	+	i	i
